# System: LXRa:RXRa (NR concentration 270 nM, RXRa partner concentration 90 nM)
# Assay: PBM binding z-score (relative to random genomic background probes); higher = stronger binding; sequences stand for … in GC…GCGATTGACAGCGTAGAATGAAGG
# Outline: (§1)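 Random background probes are the reference for binding z-scores. These scores derive from regression-normalized fluorescence on custom Agilent 4×180K protein-binding microarrays incubated 1 h with ligand-free nuclear receptor dimers. Binding was detected with antibodies against each partner (one per run).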
row,Sequence,PBM binding z-score
1,CGATCTAGGTCACCAGGACAGTGAAGAGGTTGGA,2.39
2,CGAACTAGATCACCAGGACAGTGAAGAGGTTGGA,-0.468
3,CGAACTAGGTCACCTGGACAGTGAAGAGGTTGGA,2.38
4,ATATGTAGGTTAGGGTCTTTCAGAAAGTAGGGAA,0.75
5,CGAACTAGGTCAAAGGACAGTGGAAGGCGACGTA,2.62
6,CGAACTAGGTCACCAGGACAGTGCAGAGGTTGGA,2.7
7,CGAACTAGGTCAAAGGACAGTGATAGGCGACGTA,2.62
8,ATATGTAGGTTAGTGTCATTCAGAAAGTAGGGAA,1.03
9,CGTACTAGGTCACCAGGACAGTGAAGAGGTTGGA,2.7
10,ATATGTAGGTTAGGCTCATTCAGAAAGTAGGGAA,-0.0164
11,ATATGCAGGTTAGGGTCATTCAGAAAGTAGGGAA,4.25
12,CGAACTAGGTCACCAGGAGAGTGAAGAGGTTGGA,2.33
13,CGAACTAGGTCAAATGACAGTGAAAGGCGACGTA,3.06
14,CGAACTAGGTCAAAGGACAGTGACAGGCGACGTA,2.82
15,ATAAGTAGGTTAGGGTCATTCAGAAAGTAGGGAA,4.27
16,CGAACTAGGTCACCAGGACAGTAAAGAGGTTGGA,2.44
17,ATATGTAGGTGAGGGTCATTCAGAAAGTAGGGAA,2.59
18,CGAACTAGGTCAGCAGGACAGTGAAGAGGTTGGA,0.718
19,CGAACTAGGTCAAAGGACAATGAAAGGCGACGTA,2.65
20,CGATCTAGGTCAAAGGACAGTGAAAGGCGACGTA,2.77

row,Sequence,PBM binding z-score
1,ATATGTAGGTTAGAGTCATTCAGAAAGTAGGGAA,1.04
2,CGAACTAGGTCACCAGGACAGTGAAGAGGTTGGA,2.39
3,ATATGTAGGCTAGGGTCATTCAGAAAGTAGGGAA,3.09
4,CGAACTTGGTCACCAGGACAGTGAAGAGGTTGGA,-0.231
5,ATATGTAGGTTAGGGGCATTCAGAAAGTAGGGAA,1.47
6,ATATGTAGGTTAGGGTCATTAAGAAAGTAGGGAA,3.41
7,ATATGTAGGTTTGGGTCATTCAGAAAGTAGGGAA,1.71
8,ATATGTAAGTTAGGGTCATTCAGAAAGTAGGGAA,4.5
9,ATATGAAGGTTAGGGTCATTCAGAAAGTAGGGAA,4.18
10,CGAACTAGGTCAATGGACAGTGAAAGGCGACGTA,1.85
11,CGAACTAGGTAACCAGGACAGTGAAGAGGTTGGA,-0.368
12,ATATGGAGGTTAGGGTCATTCAGAAAGTAGGGAA,4.25
13,CGAACTAGGTCACCAGGGCAGTGAAGAGGTTGGA,2.48
14,CGAACTAGGTCACCAGGACATTGAAGAGGTTGGA,2.68
15,CGAACTAGGTCAAAGGACAGCGAAAGGCGACGTA,2.78
16,CGAACTAGGCCACCAGGACAGTGAAGAGGTTGGA,-0.638
17,CGAACTAGGGCACCAGGACAGTGAAGAGGTTGGA,-0.347
18,CCAACTAGGTCACCAGGACAGTGAAGAGGTTGGA,2.6
19,CGAACTAGGTCAAAGTACAGTGAAAGGCGACGTA,3.09

# System: LXRa homodimer (NR concentration 270 nM)
# Assay: as above
# Outline: as §1
row,Sequence,PBM binding z-score
1,CGATCTAGGTCACCAGGACAGTGAAGAGGTTGGA,0.00222
2,CGAACTAGATCACCAGGACAGTGAAGAGGTTGGA,-0.072
3,CGAACTAGGTCACCTGGACAGTGAAGAGGTTGGA,0.0453
4,ATATGTAGGTTAGGGTCTTTCAGAAAGTAGGGAA,0.422
5,CGAACTAGGTCAAAGGACAGTGGAAGGCGACGTA,-0.0912
6,CGAACTAGGTCACCAGGACAGTGCAGAGGTTGGA,0.199
7,CGAACTAGGTCAAAGGACAGTGATAGGCGACGTA,0.0431
8,ATATGTAGGTTAGTGTCATTCAGAAAGTAGGGAA,0.483
9,CGTACTAGGTCACCAGGACAGTGAAGAGGTTGGA,0.154
10,ATATGTAGGTTAGGCTCATTCAGAAAGTAGGGAA,-0.0399
11,ATATGCAGGTTAGGGTCATTCAGAAAGTAGGGAA,0.906
12,CGAACTAGGTCACCAGGAGAGTGAAGAGGTTGGA,-0.171
13,CGAACTAGGTCAAATGACAGTGAAAGGCGACGTA,0.264
14,CGAACTAGGTCAAAGGACAGTGACAGGCGACGTA,0.19
15,ATAAGTAGGTTAGGGTCATTCAGAAAGTAGGGAA,1.68
16,CGAACTAGGTCACCAGGACAGTAAAGAGGTTGGA,0.233
17,ATATGTAGGTGAGGGTCATTCAGAAAGTAGGGAA,1.02
18,CGAACTAGGTCAGCAGGACAGTGAAGAGGTTGGA,-0.103
19,CGAACTAGGTCAAAGGACAATGAAAGGCGACGTA,0.155
20,CGATCTAGGTCAAAGGACAGTGAAAGGCGACGTA,-0.0244

row,Sequence,PBM binding z-score
1,ATATGTAGGTTAGAGTCATTCAGAAAGTAGGGAA,0.277
2,CGAACTAGGTCACCAGGACAGTGAAGAGGTTGGA,-0.071
3,ATATGTAGGCTAGGGTCATTCAGAAAGTAGGGAA,0.43
4,CGAACTTGGTCACCAGGACAGTGAAGAGGTTGGA,-0.0617
5,ATATGTAGGTTAGGGGCATTCAGAAAGTAGGGAA,0.824
6,ATATGTAGGTTAGGGTCATTAAGAAAGTAGGGAA,1.04
7,ATATGTAGGTTTGGGTCATTCAGAAAGTAGGGAA,0.946
8,ATATGTAAGTTAGGGTCATTCAGAAAGTAGGGAA,1.55
9,ATATGAAGGTTAGGGTCATTCAGAAAGTAGGGAA,1.26
10,CGAACTAGGTCAATGGACAGTGAAAGGCGACGTA,-0.266
11,CGAACTAGGTAACCAGGACAGTGAAGAGGTTGGA,-0.222
12,ATATGGAGGTTAGGGTCATTCAGAAAGTAGGGAA,1.34
13,CGAACTAGGTCACCAGGGCAGTGAAGAGGTTGGA,0.0109
14,CGAACTAGGTCACCAGGACATTGAAGAGGTTGGA,0.557
15,CGAACTAGGTCAAAGGACAGCGAAAGGCGACGTA,-0.185
16,CGAACTAGGCCACCAGGACAGTGAAGAGGTTGGA,-0.662
17,CGAACTAGGGCACCAGGACAGTGAAGAGGTTGGA,-0.377
18,CCAACTAGGTCACCAGGACAGTGAAGAGGTTGGA,0.434
19,CGAACTAGGTCAAAGTACAGTGAAAGGCGACGTA,0.303

# From the supplement of paper PMC6555819
